From paper PMC4336329 (PLoS ONE, 2015) come the findings set out here.

Screen size: about 310,000 compounds; about 14,000 (4.5%) showed an effect of 50% or more. Effects have a minus sign here. The sample as a whole holds a higher share of strong results than the screen did. Where a SMILES comes first, the peptide text is derived from it. The star is where a group is joined. Cbz = O=C(OCc1ccccc1)*
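Also: peak tail current of the secondary pulse compared with the same well before compound.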

The target in this test is human ether-à-go-go-related gene (hERG) potassium channel (human, UniProt Q12809). The test is described as follows: primary screen, population patch clamp on CHO cells stably expressing hERG; higher = less effect of the substance.
human ether-à-go-go-related gene (hERG) potassium channel, sequence (Q12809 whole entry, looked up): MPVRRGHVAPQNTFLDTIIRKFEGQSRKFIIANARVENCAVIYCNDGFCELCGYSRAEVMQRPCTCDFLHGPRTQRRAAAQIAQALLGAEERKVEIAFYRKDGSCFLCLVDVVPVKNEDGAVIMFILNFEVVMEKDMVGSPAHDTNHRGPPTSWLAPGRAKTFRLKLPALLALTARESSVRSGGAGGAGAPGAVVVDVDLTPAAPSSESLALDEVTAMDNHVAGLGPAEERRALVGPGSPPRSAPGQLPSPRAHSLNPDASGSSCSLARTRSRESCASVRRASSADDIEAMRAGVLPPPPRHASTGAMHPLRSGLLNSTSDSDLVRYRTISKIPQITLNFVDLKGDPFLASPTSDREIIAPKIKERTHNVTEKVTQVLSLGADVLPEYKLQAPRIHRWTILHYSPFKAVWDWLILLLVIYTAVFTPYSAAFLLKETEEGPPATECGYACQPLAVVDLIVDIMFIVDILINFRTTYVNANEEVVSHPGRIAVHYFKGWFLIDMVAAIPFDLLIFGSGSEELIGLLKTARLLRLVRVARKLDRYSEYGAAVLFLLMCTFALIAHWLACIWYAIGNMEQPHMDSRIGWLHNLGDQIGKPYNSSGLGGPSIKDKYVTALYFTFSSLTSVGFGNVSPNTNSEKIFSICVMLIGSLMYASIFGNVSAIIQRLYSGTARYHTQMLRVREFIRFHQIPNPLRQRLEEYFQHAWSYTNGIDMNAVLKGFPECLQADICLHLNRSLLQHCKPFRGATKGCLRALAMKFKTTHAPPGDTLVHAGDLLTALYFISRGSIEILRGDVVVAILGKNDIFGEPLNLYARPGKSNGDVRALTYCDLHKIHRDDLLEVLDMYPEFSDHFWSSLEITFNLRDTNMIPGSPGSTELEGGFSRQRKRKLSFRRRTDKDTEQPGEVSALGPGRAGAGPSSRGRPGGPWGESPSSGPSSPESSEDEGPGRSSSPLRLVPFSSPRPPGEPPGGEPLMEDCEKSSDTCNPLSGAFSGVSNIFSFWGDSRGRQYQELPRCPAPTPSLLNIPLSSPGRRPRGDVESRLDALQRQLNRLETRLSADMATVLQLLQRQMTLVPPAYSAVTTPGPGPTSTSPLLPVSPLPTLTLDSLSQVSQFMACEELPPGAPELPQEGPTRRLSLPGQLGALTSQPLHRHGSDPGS
`O=C(Nc1cccc(Cl)c1)c1cc(S(=O)(=O)N2CCCCC2)c[nH]1`: the “hERG current change (%, negative = inhibition) at 10uM” value is given as -9.13%. The result for `CCC/C=N/Nc1nnc(Cc2ccc(OC)c(OC)c2)c(=O)[nH]1` reads 27.2%; that for `O=C(O)CCC(NC(=O)C1CCCN1C(=O)OCc1ccccc1)C(=O)O` (stereo not drawn) (Cbz-Pro-Glu-OH; configuration not given here), 14%; that for `CC12CCC3c4ccc(O)cc4CCC3C1CC(O)C2O` (stereo not drawn), 19.5%. To `CCOc1ccc(C(=O)CCN2CCCCCC2)cc1.Cl` belongs -38.4%; to `CN(c1ccccc1)S(=O)(=O)c1ccc(C(=O)NCCc2ccc(F)cc2)cc1`, -21.1%. To `O=C(c1cc(Br)ccc1OC(F)F)N1CCN2CCCC2C1` (stereo not drawn) belongs -4.15%.

For the compound `CCC(C)(C)n1nnnc1C(c1cc2ccc(OC)cc2[nH]c1=O)N1CCN(C2CCCCC2)CC1` (stereo not drawn), the “hERG current change (%, negative = inhibition) at 10uM” value is recorded as -59.6%.

Turning to `COc1ccc(C2=Nn3c(nnc3-c3ccccn3)SC2)cc1OC`, the “hERG current change (%, negative = inhibition) at 10uM” value was found to be -34.3%. The result for `Cc1ccc2c(c1)c1c(n2CC(O)CN2CCOCC2)CCCC1.Cl` (stereo not drawn) reads 9.32%; that for `COc1ccc(OCC(=O)Nc2cccc(-c3nc4ccccc4[nH]3)c2)cc1`, -55.9%; that for `[O-]/[N+](=C\c1ccccc1)c1ccc(Br)cc1`, -0.595%. To `O=C(O)c1ccc(/C=N/NC(=O)c2ccc3c(c2)OCCO3)cc1` belongs 16.1%; to `Fc1ccc(N2CCN(Cc3cn[nH]c3-c3ccccc3)CC2)cc1`, -59.2%; to `Cc1cc(NC(=O)COC(=O)C2CCN(C(=O)c3ccc(Cl)cc3)CC2)no1`, -19.2%. The result for `O=C(CN1CCN(S(=O)(=O)c2ccc(F)cc2)CC1)Nc1cc(C(F)(F)F)ccc1Cl` reads -4.15%. On to `c1ccc2c(c1)nc(N1CCOCC1)c1ccccc12`, for which the “hERG current change (%, negative = inhibition) at 10uM” value turned out to be 11.2%. The result for `COC(=O)c1ccc(NC(=O)c2ccc3c(c2)C(=O)N(Cc2cccnc2)C3=O)cc1` reads -23.2%. The result for `COc1ccc(OCC(O)CN2CCN(CC(O)COc3ccc(OC)cc3)CC2)cc1` (stereo not drawn) reads -47.5%; that for `COc1ccc(Nc2nnc(-c3ccc(C)cc3)c3ccccc23)cc1C(=O)N1CCCCC1`, -33.7%. Regarding `CCn1cc(C2C(C(=O)Nc3cc(C)ccn3)=C(C)NC3=C2C(=O)CC(C)(C)C3)c(C)n1` (stereo not drawn), the “hERG current change (%, negative = inhibition) at 10uM” value is 11.3%. The result for `Cc1nnc(SCC2=C(C(=O)O)N3C(=O)C(NC(=O)Cn4ncc(Cl)c4C)C3SC2)s1` (stereo not drawn) reads 26.9%; that for `N#Cc1ccc(Oc2ccc(/C=N/O)cn2)cc1`, -73.7%. The result for `CCOc1ccc(C2CC(c3ccc(CC)cc3)Nc3nc(N)nn32)cc1` (stereo not drawn) reads 1.96%.

As for `CC(=O)Nc1ccc(C(=O)OC2CCOC2=O)cc1` (stereo not drawn), the “hERG current change (%, negative = inhibition) at 10uM” value turned out to be 12.5%. The result for `Cc1ccc(S(=O)(=O)N(C)C)cc1NC(=O)COC(=O)c1ccc2c(c1)NC(=O)CS2` reads -32.5%; that for `S=C(c1ccccc1)N(c1ccccc1)c1ccccc1`, 7.21%. Consider `O=C(c1ccc2nc(-c3ccco3)c(-c3ccco3)nc2c1)N1CCN(c2ncccn2)CC1`, for which the “hERG current change (%, negative = inhibition) at 10uM” value was -67.8%.

On to `Cc1ccc(NC(=S)N2CCC(N(C)CC3CCCO3)CC2)cc1` (stereo not drawn), for which the “hERG current change (%, negative = inhibition) at 10uM” value is listed as -4.57%. The result for `O=C(C[n+]1cccc(O)c1)NCc1ccc(Cl)cc1.[Cl-]` reads 24.2%; that for `CCn1cc(C(=O)NCc2ccco2)c(=O)c2ccc(C)nc21`, 16.9%.

Take `CS(=O)(=O)N(CC(=O)N1CCN(Cc2ccc3c(c2)OCO3)CC1)c1ccc2c(c1)OCO2`: the “hERG current change (%, negative = inhibition) at 10uM” value is reported as -58.9%. Regarding `CCOC(=O)Cn1c(-c2ccc(OC)cc2)c(-c2ccc(OC)cc2)nnc1=O`, the “hERG current change (%, negative = inhibition) at 10uM” value is reported as 9.79%. The result for `CCCC(c1nnnn1Cc1ccccc1)N1CCC(C(N)=O)CC1.Cl` (stereo not drawn) reads -3.44%; that for `Cc1cccc(CSc2ccc3nnc(-c4cccs4)n3n2)c1`, 17.9%; that for `Cc1ccc(Oc2nc3ccccc3n3cccc23)cc1`, -10.1%. For the compound `O=C(Nc1ccccc1)C1=C(O)CC(c2ccoc2)CC1=Nc1ccccc1` (stereo not drawn), the “hERG current change (%, negative = inhibition) at 10uM” value is reported as 15%.

Regarding `O=C(Nc1cnn(Cc2ccc(F)cc2)c1)c1cnccn1`, the “hERG current change (%, negative = inhibition) at 10uM” value was -3.09%. The result for `CCCN(CCC)CCCNC(=O)c1ccc(CS(=O)(=O)c2c(Cl)cccc2Cl)o1` reads -73.1%. To `CCOC(=O)N1CCC(NS(=O)(=O)c2ccc3c(c2)oc(=O)n3C)CC1` belongs 1.74%. To `CC12CCC3C(CC=C4CC(O)CCC43C)C1C/C(=C\c1cccc(F)c1)C2=O` (stereo not drawn) belongs 7.89%; to `CCCCNC(=O)c1cc2ccccc2s1`, 10.8%.

Regarding `COC(=O)c1coc(-c2ccc(OC)cc2)c1C(=O)OC`, the “hERG current change (%, negative = inhibition) at 10uM” value turned out to be 13.8%. Consider `Cc1ccc(N2C(=O)CS(=O)(=O)CC2=O)cc1`, for which the “hERG current change (%, negative = inhibition) at 10uM” value was 22.9%. To `COC(=O)c1c(NC(=O)CN2CCN(Cc3ccc4c(c3)OCO4)CC2)sc(C)c1C.O=C(O)C(=O)O` belongs -28.9%; to `Cc1cccc(NC(=O)CCc2nc3sc4c(c3c(=O)[nH]2)CCCC4)c1`, 10.8%. The result for `COc1cccc(C(=O)NCC(C)(C)SCc2ccc(F)cc2)c1` reads -28.2%; that for `O=C(c1ccccc1C(=O)N1CCN(c2ccc(F)cc2)CC1)N1CCN(c2ccc(F)cc2)CC1`, -73.8%; that for `COC(C(=O)Nc1ccnn1C1CCN(Cc2ccc(C)s2)CC1)c1ccccc1` (stereo not drawn), -50.8%. Consider `Cc1cc(C)c2nc(N(CCCN(C)C)C(=O)c3ccc4c(c3)CCCC4)sc2c1.Cl`, for which the “hERG current change (%, negative = inhibition) at 10uM” value was -3.72%. For `Cc1ccc(OCCN2CCN(C(=O)CCC(=O)Nc3nnc(C)s3)CC2)cc1`, the “hERG current change (%, negative = inhibition) at 10uM” value is listed as -7.69%.

Regarding `CC(C)CCN1CCN(Cc2cccc(-n3cccn3)c2)CC1CCO` (stereo not drawn), the “hERG current change (%, negative = inhibition) at 10uM” value was -57.6%. To `CC(CCc1ccccc1)N(C)CC(O)c1cccc([N+](=O)[O-])c1.Cl` (stereo not drawn) belongs -68.6%. As to `Cc1ccc(S(=O)(=O)N(C)C)cc1-n1c(SCC(=O)Nc2ccc(F)cc2Cl)nc2ccccc2c1=O`, the “hERG current change (%, negative = inhibition) at 10uM” value is 0.00438%.

Regarding `Cn1ncn2c(=O)c3c(nc12)-c1ccccc1CC31CCCC1`, the “hERG current change (%, negative = inhibition) at 10uM” value is 1.56%. To `Cc1ccc2c(c1)C(c1ccc(N3CCOCC3)cc1)=NNC(c1cccs1)=N2` belongs 1.66%; to `NS(=O)(=O)c1ccc(CCNC(=O)[C@@H]2CCCN2S(=O)(=O)c2ccccc2F)cc1`, -2.88%; to `Cc1ccc(C(=O)NCc2ccccn2)cc1S(=O)(=O)N1CCOCC1`, 8.99%. To `Cc1ccc(C(=O)C2CCN(C(=O)c3ccc(C)cc3)CC2)cc1` belongs -36.8%. On to `CC(=O)N1N=C(c2ccc(C)cc2)CC1c1ccc2c(c1)OCO2` (stereo not drawn), for which the “hERG current change (%, negative = inhibition) at 10uM” value was -30.1%. To `COc1ccc(OC)c(N/C(N)=N/c2nc(C)cc(C)n2)c1` belongs -50.1%; to `CCN(Cc1ccccc1)S(=O)(=O)c1cc(C(=O)O)ccc1OC`, 14.1%.

On to `O=C(O)c1cc([N+](=O)[O-])ccc1N1CCCCC1`, for which the “hERG current change (%, negative = inhibition) at 10uM” value was determined as -1.28%. In the case of `CCOC(=O)c1ccc(S(=O)(=O)N2CCN(CCC#N)CC2)cc1`, the “hERG current change (%, negative = inhibition) at 10uM” value is given as -14.7%. To `COC(=O)C1=C(C)N(Cc2cccnc2)C(=O)/C1=C\c1sccc1C` belongs -79.2%; to `Cc1nn(-c2cccc(Cl)c2)c2nc(-c3ccncc3)cc(C(=O)N3CCOCC3)c12`, -62.3%; to `O=C1c2ccccc2C(=O)N1CC(O)COCc1ccccc1` (stereo not drawn), 19.4%. To `Cn1nc(C(=O)OCc2ccccc2F)c2ccccc2c1=O` belongs 13%; to `Cc1ccc(NC(=O)COC(=O)CNC(=O)c2cccc([N+](=O)[O-])c2)cc1S(=O)(=O)N1CCCCCC1`, -49.1%.

On to `Cc1ccc(C(=O)NCCN2C3=NC[C@H](Cc4ccc(O)cc4)N3C[C@H]2Cc2ccc(O)cc2)cc1Br`, for which the “hERG current change (%, negative = inhibition) at 10uM” value is -51.7%. As to `O=C(c1cccc(OC2CCN(Cc3cc(F)cc(F)c3)CC2)c1)N1CCCC1`, the “hERG current change (%, negative = inhibition) at 10uM” value was -34.9%.

On to `CCOC(=O)c1ccc(S(=O)(=O)NC2CCCCCCC2)n1C`, for which the “hERG current change (%, negative = inhibition) at 10uM” value was -12.4%. To `COc1ccc(NS(=O)(=O)c2cc(NC(=O)CC(=O)c3ccc([N+](=O)[O-])cc3)ccc2C)cc1` belongs 5.94%; to `CCOC(=O)Nc1cc(C)ccc1OC`, 11.2%.

Consider `CCOc1ccc(NC(=O)CN(C)C(=O)c2cc(-c3ccncc3)nc3ccccc23)cc1OCC`, for which the “hERG current change (%, negative = inhibition) at 10uM” value is recorded as -58.6%.

`O=C(c1ccc(Oc2ccc(Cl)cc2)c([N+](=O)[O-])c1)N1CCCC1`: the “hERG current change (%, negative = inhibition) at 10uM” value is on record as -63%.

For the compound `CCCn1c2ccccc2c2cnn(CC(=O)NCCCN3CCCC(C)C3)c(=O)c21` (stereo not drawn), the “hERG current change (%, negative = inhibition) at 10uM” value is listed as -70.8%. Turning to `Cc1cccc(C)c1NC(=O)CSc1nc(-c2ccco2)cc(C(F)(F)F)n1`, the “hERG current change (%, negative = inhibition) at 10uM” value was found to be 4.77%.

With `COC(=O)C1=C(c2ccc(OC)c(OC)c2)C[C@@H]2CC[C@H]1N2C(=O)NCC1CC1`, the “hERG current change (%, negative = inhibition) at 10uM” value was 15.1%. The result for `CC(=O)c1c(C)oc2c1cc(NS(=O)(=O)c1ccc(C(=O)O)cc1)c1ccccc12` reads 14.3%; that for `CCN(CC)CCNc1ncnc2c1sc1nc(N3CCOCC3)c3c(c12)CC(C)(C)SC3`, -71.1%; that for `CCOC(=O)C(=CNNc1cccc(Cl)c1)C(=O)OCC`, 15.5%. To `COc1ccc(NC(=O)CN(c2ccc([N+](=O)[O-])cc2)S(=O)(=O)c2ccccc2)cc1` belongs -10.3%; to `COc1cc(NC2c3ccccc3C(=O)N2Cc2ccc3c(c2)OCO3)cc(OC)c1` (stereo not drawn), -22.4%; to `COCCNC(=O)c1c(N)n(-c2cccc(C)c2)c2nc3ccccc3nc12`, -24.7%.

On to `COc1ccc(CN2CCC(C(=O)N3CCCC(C)C3)CC2)cc1OC.O=C(O)C(=O)O` (stereo not drawn), for which the “hERG current change (%, negative = inhibition) at 10uM” value is listed as -19.2%. The result for `COc1ccc(N2CCN(S(=O)(=O)c3c(C)noc3/C=C/N(C)C)CC2)cc1` reads -0.914%.
